The values below come from PubChem BioAssay.

Each structure is given as a SMILES string. Calls of active or inactive are those of the source.

The target in one assay is Albumin (Bos taurus) (UniProt P02769). The assay is described as follows: bovine serum albumin binders on microarray, profiling panel, artefact control for SMM control protein annotation, biochemical, small-molecule microarray, Alexa647 label, 635/667 nm fluorescence (AID 1118).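 Also: score merges 667 nm emission intensity and signal-to-noise per printed compound spot.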 Particulars: BSA-A647 binding, fluorescence 635 nm, higher = more signal.
Chain of Albumin (Bos taurus) (P02769 whole entry, looked up): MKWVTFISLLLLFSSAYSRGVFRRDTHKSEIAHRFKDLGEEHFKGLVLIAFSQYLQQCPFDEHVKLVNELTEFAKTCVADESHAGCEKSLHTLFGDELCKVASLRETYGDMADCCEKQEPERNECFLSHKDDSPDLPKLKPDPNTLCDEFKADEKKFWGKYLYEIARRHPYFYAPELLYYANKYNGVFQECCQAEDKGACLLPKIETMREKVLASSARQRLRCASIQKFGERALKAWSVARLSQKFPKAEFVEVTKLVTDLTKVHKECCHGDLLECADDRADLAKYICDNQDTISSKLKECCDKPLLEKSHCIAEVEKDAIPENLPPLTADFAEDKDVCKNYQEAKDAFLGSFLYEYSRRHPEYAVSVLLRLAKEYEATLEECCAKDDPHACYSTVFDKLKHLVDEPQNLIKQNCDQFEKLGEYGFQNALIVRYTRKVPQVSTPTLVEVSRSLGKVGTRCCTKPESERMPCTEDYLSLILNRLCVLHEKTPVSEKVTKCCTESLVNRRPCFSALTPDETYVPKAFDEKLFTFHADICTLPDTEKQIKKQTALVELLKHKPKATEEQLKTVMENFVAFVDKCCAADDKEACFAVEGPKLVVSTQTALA
Assay [1] can be described thus: small-molecule microarray binders of probe aXIP, primary screen, biochemical, NeuroSMM set, 635/667 nm fluorescence (AID 1119).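 Also: probe is the protein aXip251-270 applied at 1 µg/mL to compound-printed slides; binding of probe to printed compounds measured as 667 nm fluorescence plus signal to noise.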 Particulars: higher = more signal, called active from +8 up or from −8 down.
Assay [2] in a line: small-molecule binders of probe aNOTCH3, primary screen, biochemical, small-molecule microarray, 635/667 nm fluorescence (AID 1120).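 Also: probe is a biotin-tagged antibody raised against NOTCH3 rather than NOTCH3 protein; score merges spot fluorescence near 667 nm with spot signal to noise.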 As to conditions: higher = more signal.
A short description of assay [3]: small-molecule binders of probe aNOTCH2, primary screen, biochemical, small-molecule microarray, 635/667 nm fluorescence (AID 1121).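 Also: score merges feature fluorescence read at 667 nm with its signal to noise.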 Particulars: higher = more signal.
Assay [4] addresses Carbonic anhydrase 2 (Homo sapiens) (UniProt P00918). The assay is described as follows: CAII small-molecule binders, profiling panel, biochemical, small-molecule microarray, Alexa647-labelled CAII (AID 1122). As to conditions: CAII-A647 binding fluorescence, higher = more signal.
Assay [5] is described as follows: COS7 lysate on small-molecule microarray, probe aHis, 635 nm (AID 1123).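 Also: z-score combines 667nm fluorescence intensity with signal-to-noise per printed compound spot.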 Particulars: COS7 cell lysate, fluorescence, higher = more signal.
A short description of assay [6]: compound binding in COS7 lysate, probe aLAP1, primary screen, cell lysate, small-molecule microarray (AID 1124).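 Also: lysate comes from COS7 cells expressing LAP1 and is applied at 0.3 µg/mL; score merges spot fluorescence near 667 nm with signal-to-noise over triplicate slides.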 Particulars: probe aLAP1, fluorescence, higher = more signal.
In a further assay the test system is Sam68 (KHDRBS1). The assay is described as follows: Sam68 small-molecule binders, primary screen, biochemical, small-molecule microarray, 635 nm fluorescence (AID 1125).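 Also: score merges 667 nm channel intensity with signal to noise over triplicate slides.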 As to conditions: small-molecule microarray binding, higher = more signal.
Assay [7] concerns Chordin-like protein 2 (CHRDL2). The assay is described as follows: CHRDL2 small-molecule binders, primary screen, biochemical, small-molecule microarray, 635 nm fluorescence (AID 1126).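 Also: printed compound slides probed with Chrdl2 protein at 4 µg/mL for 1 h at 4 C; score merges 667 nm emission intensity with signal to noise over three replicate slides.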 Particulars: small-molecule microarray binding, fluorescence 635 nm; higher = more signal.
The target in assay [8] is Concanavalin-A (Canavalia ensiformis) (UniProt P02866). In words: ConA small-molecule binders, primary screen, artefact control for SMM control protein annotation, biochemical, small-molecule microarray, Alexa647 label, 635 nm (AID 1127).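 Also: z combines 667 nm emission intensity with signal-to-noise across three replicate slides.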 As to conditions: ConA-A647 binding fluorescence, higher = more signal.
Chain of Concanavalin-A (Canavalia ensiformis) (P02866 whole entry, looked up): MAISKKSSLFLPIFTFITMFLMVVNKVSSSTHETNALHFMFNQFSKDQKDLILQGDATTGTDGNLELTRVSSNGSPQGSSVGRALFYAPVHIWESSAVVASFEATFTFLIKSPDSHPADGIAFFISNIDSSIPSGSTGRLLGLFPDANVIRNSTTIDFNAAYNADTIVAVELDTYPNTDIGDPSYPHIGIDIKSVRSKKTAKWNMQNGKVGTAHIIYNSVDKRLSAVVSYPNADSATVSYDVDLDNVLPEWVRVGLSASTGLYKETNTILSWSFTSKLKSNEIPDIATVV
Assay [9] can be described thus: anti-His antibody binders, primary screen, artefact control for SMM control protein annotation, biochemical, small-molecule microarray, 635 nm fluorescence (AID 1128).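 Also: score merges feature fluorescence with signal-to-noise for each printed compound spot.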 As to conditions: anti-His Alexa647 antibody binding, higher = more signal.
Assay [10] deals with Human papillomavirus type 1a E7 protein (residues 1-88). In words: HPV1a E7 small-molecule binders, primary screen, biochemical, small-molecule microarray, residues 1-88, 635 nm (AID 1129). As to conditions: small-molecule microarray binding, fluorescence 635 nm; higher = more signal.
The target of assay [11] is Focal adhesion kinase 1 (Homo sapiens) (UniProt Q05397). In words: small-molecule microarray binders of FAK, primary screen, biochemical, 635/667 nm fluorescence, BSA, DTT (AID 1130).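 Also: composite of spot emission at 667 nm and signal to noise over triplicate slides.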 Particulars: PTK2 binding, 635 nm fluorescence, higher = more signal.
Chain of Focal adhesion kinase 1 (Homo sapiens) (Q05397 whole entry, looked up): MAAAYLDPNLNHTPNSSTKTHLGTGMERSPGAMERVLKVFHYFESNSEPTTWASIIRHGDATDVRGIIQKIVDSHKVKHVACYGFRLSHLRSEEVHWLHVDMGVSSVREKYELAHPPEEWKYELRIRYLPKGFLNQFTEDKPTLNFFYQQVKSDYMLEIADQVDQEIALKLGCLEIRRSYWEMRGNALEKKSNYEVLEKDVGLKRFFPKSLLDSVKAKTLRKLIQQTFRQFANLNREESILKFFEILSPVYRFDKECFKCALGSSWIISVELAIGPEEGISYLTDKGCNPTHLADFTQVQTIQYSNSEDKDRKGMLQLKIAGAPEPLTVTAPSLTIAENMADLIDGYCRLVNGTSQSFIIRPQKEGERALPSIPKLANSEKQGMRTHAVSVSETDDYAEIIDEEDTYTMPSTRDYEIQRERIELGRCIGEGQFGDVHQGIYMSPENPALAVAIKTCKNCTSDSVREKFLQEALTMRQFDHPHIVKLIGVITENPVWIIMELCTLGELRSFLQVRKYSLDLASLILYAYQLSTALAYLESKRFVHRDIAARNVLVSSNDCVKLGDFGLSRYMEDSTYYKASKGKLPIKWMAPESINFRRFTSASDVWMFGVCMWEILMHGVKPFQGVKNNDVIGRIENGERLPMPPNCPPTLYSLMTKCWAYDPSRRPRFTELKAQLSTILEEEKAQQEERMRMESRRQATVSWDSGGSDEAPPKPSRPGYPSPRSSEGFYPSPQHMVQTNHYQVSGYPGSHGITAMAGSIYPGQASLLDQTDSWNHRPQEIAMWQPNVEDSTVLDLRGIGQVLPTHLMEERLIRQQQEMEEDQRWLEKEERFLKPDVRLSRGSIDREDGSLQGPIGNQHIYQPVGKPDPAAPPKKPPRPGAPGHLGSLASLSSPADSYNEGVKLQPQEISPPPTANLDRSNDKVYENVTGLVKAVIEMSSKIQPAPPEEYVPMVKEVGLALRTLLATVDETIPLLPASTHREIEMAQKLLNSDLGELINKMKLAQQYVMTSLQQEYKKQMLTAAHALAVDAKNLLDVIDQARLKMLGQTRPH
Assay [12] relates to Fibrinogen (Alexa647-labelled). The assay is described as follows: fibrinogen binders on compound microarrays, profiling panel, artefact control for SMM control-protein annotation, biochemical, small-molecule microarray, 635/667 nm fluorescence (AID 1131).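 Also: z-score merges 667 nm fluorescence with per-spot signal-to-noise over triplicate slides.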 As to conditions: fibrinogen-A647 binding fluorescence, higher = more signal.
Assay [13] deals with Follistatin (Homo sapiens) (UniProt P19883). The assay is described as follows: follistatin binders on small-molecule microarrays, primary screen, biochemical, small-molecule microarray, 635/667 nm fluorescence (AID 1132). Particulars: FST binding, 635 nm fluorescence, higher = more signal.
Chain of Follistatin (Homo sapiens) (P19883 whole entry, looked up): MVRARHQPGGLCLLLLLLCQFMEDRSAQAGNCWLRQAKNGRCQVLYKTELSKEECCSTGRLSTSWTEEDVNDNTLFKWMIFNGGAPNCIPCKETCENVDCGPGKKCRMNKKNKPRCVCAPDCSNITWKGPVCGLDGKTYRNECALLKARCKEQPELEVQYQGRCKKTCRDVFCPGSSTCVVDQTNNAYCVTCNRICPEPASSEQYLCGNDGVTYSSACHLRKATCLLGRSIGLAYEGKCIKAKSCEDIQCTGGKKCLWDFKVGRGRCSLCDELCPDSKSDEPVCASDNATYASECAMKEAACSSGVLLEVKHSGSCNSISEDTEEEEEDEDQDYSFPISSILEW
Assay [14] concerns the target Fibroblast growth factor 2 (Homo sapiens) (UniProt P09038). In words: FGF2 binders on small-molecule microarrays, primary screen, biochemical, small-molecule microarray, 635/667 nm fluorescence (AID 1133). Particulars: small-molecule microarray binding, FGF2, fluorescence 635/667; higher = more signal.
Assay [15] is described as follows: mitochondrial membrane potential change in A549 cells, profiling panel, cell-based, JC-1 fluorescence, basal, 24 h, 100 nL (AID 1138).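 Also: A549 lung adenocarcinoma cells under basal conditions with no added stimulus; test concentration not given here.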 As to conditions: higher = more signal.
The next assay relates to Lefty1. The assay is described as follows: Lefty1 binders on small-molecule microarrays, primary screen, biochemical, small-molecule microarray, 635/667 nm fluorescence (AID 1139). As to conditions: small-molecule microarray binding, fluorescence 635/667; higher = more signal.
Assay [16] deals with wheat germ agglutinin (Triticum aestivum), Alexa647-labelled. In words: wheat germ agglutinin binders on compound microarrays, profiling panel, artefact control for SMM control-protein annotation, biochemical, small-molecule microarray, 635/667 nm fluorescence (AID 1140).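 Also: score merges 667 nm feature emission with signal to noise over triplicate slides.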 As to conditions: WGA-A647 binding, 635 nm fluorescence, higher = more signal.
For assay [17], the target named is Luciferin 4-monooxygenase (Photinus pyralis) (UniProt P08659). In words: firefly luciferase enzyme inhibitors, primary screen, biochemical, luminescence, purified enzyme, 2006 set (AID 1141).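 Also: cell-free assay with purified firefly luciferase at 100 ng per well in PBS; test concentration not given here.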 As to conditions: SteadyGlo luminescence, 30 min, higher = more signal, called active from +8 up or from −8 down.
Chain of Luciferin 4-monooxygenase (Photinus pyralis) (P08659 whole entry, looked up): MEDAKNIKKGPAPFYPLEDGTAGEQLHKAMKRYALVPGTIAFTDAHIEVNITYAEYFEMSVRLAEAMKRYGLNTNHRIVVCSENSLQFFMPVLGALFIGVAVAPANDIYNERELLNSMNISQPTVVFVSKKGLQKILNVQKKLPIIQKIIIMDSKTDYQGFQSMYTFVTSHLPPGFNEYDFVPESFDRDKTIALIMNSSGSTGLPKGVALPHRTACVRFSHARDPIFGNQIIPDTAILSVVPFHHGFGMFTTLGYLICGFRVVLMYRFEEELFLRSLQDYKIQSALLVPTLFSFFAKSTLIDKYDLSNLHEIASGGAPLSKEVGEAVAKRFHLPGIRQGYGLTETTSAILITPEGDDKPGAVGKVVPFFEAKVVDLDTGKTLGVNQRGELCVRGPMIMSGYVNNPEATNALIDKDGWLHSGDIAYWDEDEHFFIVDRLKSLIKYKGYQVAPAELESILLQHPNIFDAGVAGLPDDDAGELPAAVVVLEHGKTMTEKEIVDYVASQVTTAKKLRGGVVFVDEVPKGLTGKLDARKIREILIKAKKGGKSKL

Chain of Fibroblast growth factor 2 (Homo sapiens) (P09038 whole entry, looked up): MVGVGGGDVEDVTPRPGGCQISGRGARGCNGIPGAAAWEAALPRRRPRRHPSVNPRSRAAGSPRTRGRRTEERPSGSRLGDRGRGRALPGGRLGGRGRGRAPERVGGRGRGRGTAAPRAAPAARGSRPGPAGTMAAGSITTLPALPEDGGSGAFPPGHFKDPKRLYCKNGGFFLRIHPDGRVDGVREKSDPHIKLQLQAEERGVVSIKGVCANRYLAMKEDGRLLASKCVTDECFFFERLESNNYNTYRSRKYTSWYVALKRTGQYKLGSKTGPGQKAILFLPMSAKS

For the compound `C=CCOC(=O)[C@H]1[C@@H]2C(=O)O[C@@H](c3ccccc3)[C@@H](c3ccccc3)N2[C@@H](c2ccc(OCCOC(=O)[C@H]3C[C@H]4C(=O)N[C@@H](CC(C)C)C(=O)N4[C@H]3c3cccc(OCCO)c3)cc2)[C@]12C(=O)Nc1ccc(I)cc12`, the composite z-score in the assay with Albumin (Bos taurus) is -0.172; in assay [2] it was 0.233; in assay [3], -0.107; in assay [4] it was 0.518; in assay [5], 1.15; in assay [6] it was 0.239. Moreover, the composite z-score with Sam68 (KHDRBS1) was found to be 1.32; in assay [7], 1.29; in assay [8] it was 1.11; in [9] it was 2; in assay [10], 1.18; in assay [11] it was 0.84. The composite z-score is 0.452 in assay [12]; 1.36 in assay [13]; 1.71 in [14]; 1.22 with Lefty1; 0.437 in assay [16]. In addition, the composite Z-score in assay [1] was 0.628 (inactive). Further, the figures for the z-score in assay [15] and in assay [17] were -0.175 and -1.48 (inactive), respectively.

On to `CC1=C([C@H](O)CCc2ccccc2)[C@H](CO)[C@@H]2C(=O)N(C)C(=O)[C@@H]2C1`, for which the composite z-score is 0.361 in the assay with Albumin (Bos taurus); 0.0313 in assay [2]; 0.0592 in assay [3]; 0.125 in [4]; 0.58 in assay [5]; 0.244 in assay [6]. The composite z-score is 0.535 in the assay on Sam68 (KHDRBS1); 0.557 in [7]; 0.476 in assay [8]; 0.32 in assay [9]; -0.183 in assay [10]; 0.332 in assay [11]. Also, the composite z-score was found to be 0.431 in [12]; 0.172 in assay [13]; 0.227 in [14]; 0.475 with Lefty1; 0.133 in [16]. Besides, the composite Z-score in assay [1] is -0.297 (inactive). Moreover, the z-score in assay [15] was 1.48; in [17], -1.01 (inactive).

Turning to `O=C(NCc1ccccc1)[C@@H]1c2ccccc2C(=O)N(Cc2ccccc2C(F)(F)F)[C@H]1c1ccc(CO)cc1`, the composite z-score with Albumin (Bos taurus) was -0.0228; in assay [2], -0.232; in assay [3] it was -0.13; in assay [4], 0.759; in assay [5] it was 0.829; in [6], 2.63. Also, the composite z-score was 0.227 in the assay on Sam68 (KHDRBS1); -1.2 in [7]; 0.612 in assay [8]; -0.782 in assay [9]; 0.334 in assay [10]; 0.0179 in assay [11]. For the same compound, the composite z-score in assay [12] was -0.709; in [13] it was 0.592; in assay [14], -0.133; in the assay on Lefty1, -0.324; in assay [16] it was 0.32. Besides, in assay [1], the composite Z-score was -0.683 (inactive). For the same compound, the z-score was 1.86 in [15] and -0.745 (inactive) in assay [17].

For `O=C(NCCCCCNC(=O)/C(Cc1ccccc1)=N/O)OCc1ccccc1`, the composite z-score with Albumin (Bos taurus) is -0.0396; in [2] it was -0.165; in [3], -0.195; in assay [4], -0.162; in [5], -0.564; in assay [6], 0.148. The composite z-score is -0.0603 with Sam68 (KHDRBS1); 0.366 in assay [7]; -0.485 in [8]; 0.0971 in [9]; 0.0944 in assay [10]; 0.433 in assay [11]. The composite z-score was 0.106 in assay [12]; 0.27 in [13]; 0.003 in assay [14]; 0.289 with Lefty1; -0.0398 in [16]. Further, in assay [1], the composite Z-score is -0.136 (inactive). Moreover, the results for the z-score in assay [15] and in assay [17] were 0.552 and 0.209 (inactive), respectively.

Consider `O=C1OCCC/C=C\[C@H]2OC34C=CCN(CCN5CCOCC5)C(=O)[C@H]3N(CCCCCCO)C(=O)[C@@H]4C12` (stereo not given in full), for which the composite z-score with Albumin (Bos taurus) is 0.719; in assay [2] it was -0.0947; in assay [3], -0.144; in assay [4] it was 0.867; in [5], 0.817; in assay [6], 1.57. For the same compound, the composite z-score in the assay with Sam68 (KHDRBS1) is 0.184; in [7], -0.394; in assay [8], -0.324; in [9], 3.45; in assay [10], 0.167; in assay [11] it was -0.447. For the same compound, the composite z-score in assay [12] is -0.613; in assay [13], -0.318; in assay [14] it was -0.25; with Lefty1, 0.337; in [16], 0.33. For the same compound, the composite Z-score in assay [1] is 1.02 (inactive). In addition, the z-score in assay [15] is 1.13; in assay [17], -1.05 (inactive).
